# Results: PubChem BioAssay AID1508642 (National Center for Advancing Translational Sciences (NCATS), 2021)
# Hit rate of the full screen: of about 43,000 compounds, about 200 (0.47%) were called active. Not shown: some 12% with an inconclusive outcome. What follows is part of a selection rich in actives, with near analogues and random picks from the rest. A number with no mark means an inactive call. Calls follow the shape of the dose curve; as a rule, active = well fitted cell-killing curve with a large enough effect; inconclusive = small, poorly fitted or top-dose-only effect, or effect the other way; inactive = flat fitted curve, though single readings scatter.
# Assay: Cell viability qHTS assay in S16 Pmp22-F2sN cells; also: nearly all actives have a fitted effect of over 65% in size
# Conditions: S16 Pmp22-F2sN Schwann cells (luciferase reporters placed in the Pmp22 gene) viability, CellTiter-Glo, 24 h; series mostly up to 57.5 µM; activity change, negative = cytotoxicity: at the top concentration
# From the text: Assay Provider: Jim Inglese Ph.D. National Center for Advancing Translational Science, National Institutes of Health, Rockville, MD CMT is a heterogeneous group of neurological disorders that affect approximately 1 in 2,500 people. In particular, the most common form of CMT, CMT1A is genetically linked to the duplication of the PMP22 gene which leads to Schwann cell overexpression, thus manifesting itself as a typical case of dose-sensitive diseases. To identify small molecule compounds that can mediate the expression of PMP22 we developed a phenotypic assay screening strategy by utilizing genome editing techniques to construct Schwann cell lines containing novel reporter technology to monitor the transcriptional or translational regulation of PMP22. For high sensitivity we use a bioluminescent reporter system embedded in the 3' UTR of the PMP22 gene (S16(c9) Pmp22-F2sN) to identify compounds that inhibit gene expression. […] We can further discriminate the effect of all transcriptionally active molecules on PMP22 translation or stability with an assay that incorporates a short NLuc peptide (HiBiT) at the C-terminus of expressed PMP22 (S16(f8) PMP22-HiBiT) allowing alpha complementation and luminescence detection of membrane-associated PMP22 protein. These assays were screened against the NCATS Sytravon Library Collection. Miniaturization of these assays to 1536-well plate format for quantitative high throughput screening (qHTS) yielded rich data sets immediately from the qHTS assay (S16(c9) Pmp22-F2sN), when compared with data from a cell viability assay (Cell TiterGlo) to identify compounds that decreased the output signals through cellular toxicity to streamline the selection process of actives for subsequent characterization using the HiBiT assay (S16(f8) PMP22-HiBiT).
# Cell viability assay in S16 Pmp22-F2sN cells PROTOCOL TABLE (format as described by Inglese J, Shamu CE and Guy RK. 2007) SEQUENCE No. (e.g., 1, 2, 3, etc.); […] (e.g., Cells, Incubation, Reagent, etc.); VALUE and DESCRIPTION. 1. Cells. Add 500-1,000 cells in 4 uL in growth media (DMEM High Glucose, No Phenol Red media + 10% heat-inactivated FBS + 1% Pen/Strep supplemented media) per well into Greiner 1536-well white/solid bottom high base, TC-treated plates. 2. Compounds. Library compounds and controls added at 23nL per well, transferred by Pin Tool. 3. Incubation. Incubate plates at 37C, 5% CO2, 95% RH for 24 h. 4. Reagent. Add 3uL CellTiter-Glo per well of Greiner 1536-well plates. 5. Incubation. Incubate plates at room temperature for 15 min., protect from light. 6. Detector. FLuc luminescence measured using CCD-based camera (Viewlux). NOTES (numbers refer to Sequence numbers above; values are from representative experiments) 6. Luminescence Read: Clear filter; Exposure = 1 sec, Gain = High, Speed = Slow, Binning = 2X REFERENCES: 1. Inglese J, Shamu CE and Guy RK, Reporting data from high throughput screening of small molecule libraries, Nature Chemical Biology, 2007, 3(8): 438-441. doi.org/10.1038/nchembio0807-438 2. Yasgar A, Shinn P, Jadhav A, Auld DS, Michael S, Zheng W, Austin CP, Inglese J and Simeonov A, Compound Management for Quantitative High-Throughput Screening. J. Assoc. Lab. Auto., 2008, 13: 79-89. doi: 10.1016/j.jala.2007.12.004
# % is scaled to controls: 0 for no effect and ±100 for the full control effect; potency is read from the fitted curve at half-maximal effect.
SMILES,"activity change, negative = cytotoxicity",Potency
COCCN(Cc1ccco1)C(=O)Cn1ncc2c([nH]c3ccccc32)c1=O,0.904%,–
CCOc1ccc(N(CC)C(=O)C2CCN(S(=O)(=O)c3cccc4nonc34)CC2)cc1,17%,–
Cc1cccc(N2CCN(C(=O)c3cnc(N4CCCC4)nc3C)CC2)c1C,-0.0488%,–
Cc1c(Cl)cccc1NC(=O)C(=O)NCCc1csc2nc(-c3ccccc3F)nn12,-22.5%,–
CCc1nnc(SCc2c(F)cccc2Cl)c2cc3sccc3n12,17.7%,–
Cc1cccc(OCC(=O)N(Cc2ccc(C(C)C)cc2)Cc2ccco2)c1C,-22%,–
O=C(/C=C/c1cn(CC(O)CN2CCc3ccccc32)c2ccccc12)c1ccc(Br)cc1 (stereo not given),2.02%,–
COc1ccc(N2CCN(S(=O)(=O)c3ccc(-c4coc(C)n4)cc3)CC2)cc1,-6.43%,–
CC(C)CC(NS(=O)(=O)c1ccc2c(c1)oc(=O)n2C)C(=O)NCc1ccccc1Cl (stereo not given),-2.2%,–
COc1cc(C(=O)N(Cc2ccc(C(C)C)cc2)C2CCS(=O)(=O)C2)cc(OC)c1OC (stereo not given),-17.4%,–
COC(=O)c1c(NC(=O)C(C)Oc2ccc(Cl)c(C)c2)sc(C)c1C (stereo not given),0.0514%,–
COc1ccc(-c2nc(SCC(=O)N3CCCCC3C)n[nH]2)cc1 (stereo not given),0.441%,–
COc1cc(CNC(=O)c2cc3n(n2)CCCN(Cc2cccc(F)c2)C3=O)cc(OC)c1OC,4.68%,–
COc1ccccc1CNc1ccc(-c2nc(-c3ccccc3C)no2)cc1[N+](=O)[O-],-0.135%,–
O=C(CCn1c(=O)c2ccccc2n(Cc2ccc(Cl)cc2)c1=O)NCc1ccc2c(c1)OCO2,16.4%,–
O=C(Nc1nnc(C2CC(=O)N(c3ccc(Cl)cc3)C2)s1)c1ccco1 (stereo not given),-14%,–
O=C(CCc1nc(CN2CCN(S(=O)(=O)c3ccc(Br)cc3)CC2)no1)N1CCCCC1,-20.1%,–
COc1ccc(CCC(=O)NCc2ccc3c(c2)CCN3C(=O)c2ccc(F)cc2)cc1,-1.18%,–
CCOc1ccc(CNC(=O)c2cc(-c3ccc(Cl)s3)nc3ccccc23)cc1,8.53%,–
COCCNC(=O)CSc1c(C)cnc2c1c(=O)n(C)c(=O)n2C,2.19%,–
CCCCN(CC)CCCNC(=O)c1nn(C)c2c1CSc1ccccc1-2,-3.98%,–
COC(=O)c1ccc(-c2nc3cc(NC(C)=O)ccc3o2)cc1,5.12%,–
COC(=O)c1ccccc1NC(=O)Cn1c(=O)n(-c2cccc(C(F)(F)F)c2)c(=O)c2c(C)c(C)sc21,0.489%,–

SMILES,"activity change, negative = cytotoxicity",Potency
Cc1ccc(O)c(NC(=O)CCS(=O)(=O)c2nc(-c3ccc4c(c3)OCO4)cc(C(F)(F)F)n2)c1,0.975%,–
COC(=O)c1ccc(NC(=O)c2cc(S(=O)(=O)N3CCC(C)CC3)cn2C)cc1,-14.5%,–
Cc1onc(-c2ccc(F)cc2F)c1C(=O)Nc1cccc(C(F)(F)F)c1,-0.762%,–
CCCCN(C)c1nnc(NC(=O)Nc2ccc(Br)c(C)c2)s1,7.82%,–
CCN(CC)S(=O)(=O)c1ccc2c(c1)nc(CN(C)C(=O)Nc1ccc(Cl)cc1)n2C,-1.34%,–
Cc1ccc2c(=O)c(C(=O)c3ccc(F)cc3)cn(CC(=O)NC3CCCCC3)c2n1,-2.4%,–
O=C(COc1ccccc1)OCc1cc(=O)n2nc(-c3cccs3)sc2n1,0.234%,–
CCCSc1ncc(Cl)c(C(=O)Nc2sc3c(c2C(=O)NCCOC)CCCC3)n1,1.52%,–
CCN(CCCNC(=O)Cn1ncc2c3ccccc3n(C)c2c1=O)Cc1ccccc1,3.84%,–
CCCN(CCC)CCNC(=O)c1ccc2c(c1)NC(=O)C(CS(=O)(=O)Cc1cccc(Br)c1)N2 (stereo not given),4.02%,–
CCNS(=O)(=O)c1ccc(NC(=O)CSc2nc(-c3ccco3)cc(C(F)(F)F)n2)cc1,-17.6%,–
COc1ccccc1C(=O)Nc1c(C(=O)Nc2ccc(C)cc2)oc2ccccc12,8.02%,–
COc1cccc(C(=O)NCc2ccc3c(c2)CCN3C(=O)c2ccncc2)c1,-2.11%,–
CC(NC(=O)CCc1cn(Cc2ccccc2Cl)c2ccccc12)c1ccccc1 (stereo not given),-3.26%,–
CC(C)S(=O)(=O)c1oc(-c2ccc(F)cc2)nc1S(=O)(=O)c1ccc(F)cc1,–,3.16 µM (active)
CCOC(=O)c1ccc(NC(=O)Cn2cc(S(=O)(=O)Cc3ccccc3F)c3ccccc32)cc1,12.9%,–
CN(C)c1ccc(C(CNS(=O)(=O)c2cc(F)ccc2F)N2CCOCC2)cc1 (stereo not given),-4.79%,–
COc1ccc(NC(=O)Cn2c(=O)cc(C)c3c(C)nn(-c4cccc(Cl)c4C)c32)cc1OC,-0.142%,–
Cc1cc2nc(-c3ccc(NC(=O)c4cc5ccccc5o4)cc3)oc2cc1C,-0.614%,–
Cn1ccc2cc(S(=O)(=O)N3CCCC(C(=O)NCc4ccccc4F)C3)ccc21 (stereo not given),-1.54%,–
COc1ccc(C)cc1NC(=O)C(=O)NCCc1sc(-c2cccc(C)c2)nc1C,15.9%,–
CCN(CC)CCNC(=O)Cn1ncc2c3ccccc3n(Cc3ccccc3C)c2c1=O,-15.4%,–
